This is part of a sample that, as a whole, favours compounds with a hit. Of some 83,000 tested, about 20% had one in any assay.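 A percent growth of 40 corresponds to 60% growth inhibition; 0 means no net growth; -100 means all cells died. Active threshold: below 10.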 Values without a mark were called inactive. The source made the active and inactive calls.
Columns and labels:
Test in all cases: NCI-60 one-dose screen, 48 h (100 = growth as untreated, 0 = no growth, -100 = all killed)
Details in all cases: 10 µM
[1] = system: NCI-H23 lung
[2] = system: NCI-H226 lung
[3] = system: HOP-62 NSCLC
[4] = system: NCI-H460 lung
[5] = system: HOP-92 NSCLC
[6] = system: NCI-H522 lung
[7] = system: A549/ATCC NSCLC
[8] = system: 786-0 renal
[9] = system: COLO 205 colon
[10] = system: DU-145 prostate
[11] = system: K-562 leukemia
[12] = system: MALME-3M melanoma
[13] = system: MDA-MB-231 breast
[14] = system: RXF 393 renal
[15] = system: SF-268 CNS
[16] = system: SF-295 CNS
[17] = system: SF-539 CNS
[18] = system: UACC-257 melanoma
[19] = system: M14 melanoma

SMILES | growth [1] | growth [2] | growth [3] | growth [4] | growth [5] | growth [6] | growth [7] | growth [8] | growth [9] | growth [10] | growth [11] | growth [12] | growth [13] | growth [14] | growth [15] | growth [16] | growth [17] | growth [18] | growth [19]
C=C(C)[C@@H]1CC[C@]2(COCCC#N)CC[C@]3(C)[C@H](CC[C@@H]4[C@@]5(C)Cc6c([nH]c7ccccc67)C(C)(C)[C@@H]5CC[C@]43C)[C@@H]12 | 90.6% | 94.5% | 105% | 84.9% | 107% | 87% | 99.8% | 101% | -42.8% (active) | 100% | 100% | 119% | 109% | 112% | 101% | 104% | 101% | 116% | 98.7%
COc1cc(NC(=O)Nc2cnc(Nc3ccc(N4CCOCC4)cc3)nc2Oc2cccc(OC)c2)cc(OC)c1 | 61.3% | 7.06% (active) | 32.1% | 23.9% | 4.67% (active) | 27.5% | 23.4% | -25.6% (active) | 46.2% | 36.9% | 55.4% | 8.57% (active) | 16.9% | -32.5% (active) | 50% | 34.6% | -68.4% (active) | 48% | 45.2%
CC(CN(C)C)Oc1ccccc1NC1=C(Cl)C(=O)C(Nc2ccccc2OC(C)CN(C)C)=C(Cl)C1=O (stereo not given) | -70.7% (active) | -94.4% (active) | -97.6% (active) | -4.55% (active) | -60.7% (active) | -73.4% (active) | 1.98% (active) | -71.5% (active) | -67.3% (active) | -99.3% (active) | -11.2% (active) | -76.6% (active) | -77.5% (active) | -90.7% (active) | -81.8% (active) | 30.6% | -98% (active) | -91.8% (active) | -65% (active)
O=C1c2ccccc2C(=O)c2c1ccc(C(Br)Br)c2Cl | 8.26% (active) | 80.4% | 96% | 78% | 42.7% | -72.9% (active) | 88.3% | -78.9% (active) | -33.4% (active) | 33.1% | -28.9% (active) | -70.9% (active) | -41.9% (active) | 36.2% | -19.1% (active) | 90.5% | 69.9% | 100% | 10.7%
CC(CN(C)C)Oc1ccc(OC(C)CN(C)C)c2c1C(=O)c1ccccc1C2=O (stereo not given) | 41.6% | 44.5% | 49.3% | 17.2% | 49.1% | 41.1% | 22.5% | 51% | 3.02% (active) | 46.1% | 24.5% | 67.6% | 40.9% | 59.2% | 47.8% | 48.2% | 51% | 72.8% | 56.6%
CNS(=O)(=O)Oc1ccc(-c2sc3cc(OS(=O)(=O)NC)ccc3c2C(=O)c2ccc(OCCN3CCCCC3)cc2)cc1 | 65.6% | 84.4% | 79.8% | 42.4% | 64.2% | 78.7% | 62.4% | 73.5% | 77.9% | 98.2% | 9.88% (active) | 57.7% | 79.1% | 38.8% | 87.9% | 89.3% | 65% | 70% | 65.7%
CC(C)C[C@H](NC(=O)Cn1cccc(CNC(=O)c2ccccc2)c1=O)B(O)O | 23.7% | -66% (active) | 5.64% (active) | 27.8% | -11.3% (active) | -9.79% (active) | 43.9% | 29.5% | 30.6% | 43.1% | 11.6% | -35.3% (active) | -2.81% (active) | -19% (active) | -19.5% (active) | 1.43% (active) | -16.6% (active) | -9.26% (active) | 12.2%
COc1cccc(-c2nc3sccn3c2-c2cccc(S(C)(=O)=O)c2)c1 | 85.4% | 90.1% | 105% | 106% | 87.3% | 102% | 102% | 100% | 114% | 110% | 95.5% | 129% | 93.4% | 84.1% | 100% | 94.4% | 94.3% | 115% | 119%
O=C(/C=C/c1cccc(B(O)O)c1)c1cccc(B(O)O)c1 | -0.41% (active) | -59.2% (active) | -34.7% (active) | 23.3% | 69.6% | -9.1% (active) | 34.2% | -88.6% (active) | -90.8% (active) | -69.4% (active) | 11.5% | 26.4% | -9.31% (active) | -86.7% (active) | -28.5% (active) | -14.6% (active) | -30.8% (active) | -11% (active) | -56.3% (active)
CC(C)(C)OC(=O)CN1CCc2c(sc3ncnc(N/N=C/c4ccccc4Br)c23)C1 | 80.2% | 83.4% | 89% | 70.9% | 73.7% | 53.4% | 77.6% | 77% | 62.1% | 94.6% | 16.6% | 93.2% | 65.5% | 70.3% | 76.9% | 99.2% | 84.1% | 92.7% | 73.4%
COc1cc(-c2nn(-c3cccc(NC(=O)NCCNC(=O)c4ccccc4)c3)cc2-c2ccncc2)ccc1Cl | 19.7% | 9.31% (active) | 26.4% | 13.5% | -0.717% (active) | 0.745% (active) | 24.2% | -50.6% (active) | 2.08% (active) | 23% | 5.31% (active) | -9.9% (active) | 25.9% | -23.4% (active) | 27.7% | -56.9% (active) | -12.9% (active) | 17.1% | -5.48% (active)
CS(=O)(=O)c1nccc(-c2c(-c3ccc(OCCc4ccccc4)cc3)nc3sccn23)n1 | 91.8% | 44.8% | 104% | 101% | 75.8% | 94% | 101% | 99.3% | 115% | 94% | 100% | 103% | 85.2% | 92.5% | 104% | 108% | 85.5% | 103% | 94.6%
NS(=O)(=O)Oc1ccc(-c2ccc3sccc3c2)cc1 | 94.2% | 88.1% | 104% | 103% | 104% | 87.1% | 98.3% | 106% | 114% | 104% | 96.9% | 106% | 90% | 100% | 102% | 97.2% | 98.9% | 104% | 100%
CC(=O)[C@H]1CC[C@]2(C)[C@@H]1CC[C@@H]1[C@@]3(C)CC(CCC#N)(CCC#N)C(=O)C(C)(C)[C@@H]3CC[C@]12C | 86.7% | 94.6% | 99.3% | 101% | 105% | 94.1% | 103% | 101% | 106% | 108% | 110% | 105% | 105% | 90.6% | 98.9% | 98.2% | 101% | 107% | 95.9%
CC[C@H]1OC(=O)[C@H](C)[C@@H](O[C@H]2C[C@@](C)(OC)[C@@H](O)[C@H](C)O2)[C@H](C)[C@@H](O[C@@H]2O[C@H](C)C[C@H](N(C)C)[C@H]2O)[C@](C)(OC)C/C(C)=C2/O[C@@]1(C)C=C2C | 83.9% | 84.6% | 77.9% | -49.6% (active) | 36.3% | 44.4% | 61.9% | 72% | -47.3% (active) | 76.9% | -19.6% (active) | -80% (active) | -44.2% (active) | 21.3% | 64.1% | 95.5% | 64.7% | 17.7% | -75.1% (active)
